MCF10A rerep = inducers of DNA re-replication in MCF 10A breast cells. MCF 10A DNA re-replication, Hoechst nuclear intensity, 48 h. actives 2.9% (n = 350,000). Potency, µM (titrated, usually from 46.1 µM), for the others: at the highest dose activity, positive = re-replication, actives largely listed as activators; further: % of control where 0% means no effect; nearly all actives have a fitted effect of over 50% in size
KB-3-1 cytotox = KB-3-1 parental cell cytotoxicity | Potency, µM (series often up to 46.1 µM), actives largely listed as cytotoxic | KB-3-1 viability, CellTiter-Glo ATP luminescence, 72 h | AID 1347075 | actives 1.4% (n = 400,000); further: on the % scale 0 is the no-effect control and ±100 the full control effect; nearly all actives have a fitted effect of over 60% in size
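Cytotoxicity measured as CellTiter-Glo luminescence after 72 h at 37 C. Compound titrations were pinned onto drug-naive KB-3-1 parental adenocarcinoma cells grown in DMEM with 10% FBS, and normalized data fitted to concentration-response curves.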
KB-V1 cytotox = KB-V1 MDR subline cytotoxicity; Potency, µM (titrated, usually from 46.1 µM), most hits filed as cytotoxic; actives 3.4% (n = 400,000); KB-V1 MDR cells viability, CellTiter-Glo, 72 h; AID 1347076; further: on the % scale 0 is the no-effect control and ±100 the full control effect; nearly all actives have a fitted effect of over 60% in size
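KB-V1 cells (P-gp-expressing MDR subline of KB-3-1) in phenol-red-free DMEM with 10% FBS were exposed to library compounds over a concentration series for 72 h at 37 degrees C. Viability read by CellTiter-Glo luminescence; concentration-effect curves fitted after normalization.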
SW480 rerep = DNA re-replication induction in SW480 cells; SW480 DNA re-replication, Hoechst DNA content imaging, 48 h; AID 624297; actives 1.8% (n = 340,000); Potency, µM (doses to about 46.1 µM), without a hit: at the highest dose re-replication activation, hits mostly activators; further: % of control where 0% means no effect; nearly all actives have a fitted effect of over 55% in size
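Cells (250 per well) received 23 nL compound or DMSO by pin tool and were kept 48 hr at 37 C, 5% CO2. Nuclei were then stained with Hoechst for 40 min and scanned for DNA content.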
HT1080NT lethal = kills 2HG-producing HT-1080-NT fibrosarcoma cells. HT-1080-NT fibrosarcoma viability, CellTiter-Glo ATP luminescence, 48 h. Potency, µM (top dose mostly 46.1 µM), inactives show at the top dose activity, negative = less viability, hits mostly cytotoxic. actives 1.6% (n = 360,000). AID 686970;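 further: NT is the 2HG producing partner of a matched IDH1 knockdown line; 0% = DMSO-treated cells and -100% = media-only wells without cells; nearly all actives have a fitted effect of over 55% in size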
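Viability by CellTiter-Glo luminescence after 48 h compound exposure at 37C of HT-1080-NT cells (750/well, RPMI, 5% FBS). % activity scaled between DMSO wells and medium-only wells, then curve-fitted and categorized by curve class.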
HT1080 IDH1KD tx = kills HT-1080 cells with IDH1 knockdown | HT-1080 IDH1 knockdown viability, ATP luminescence, 48 h | Potency, µM (top dose mostly 46.1 µM), without a hit: top-dose activity, negative = toxicity, most hits filed as cytotoxic | actives 2% (n = 360,000) | AID 686971;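 further: 0% = DMSO wells and -100% = cell-free medium wells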
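In this qHTS, HT-1080 cells depleted of IDH1 are exposed for 48 h at 37 °C to compound titrations. Toxicity is scored from CellTiter-Glo luminescence, with DMSO as full viability and medium alone as none.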
* hit, by the source's call; i = inactive; ? = inconclusive; · = not tested or not shown; [ ] = another dose, or the depositor's remark. This is a sample that favours compounds with a hit; in the whole collection about 7.9% have one here. The call rests on the fitted dose curve; in most records, active means well fitted curve in the direction sought with a large enough effect; inconclusive means small, poorly fitted or top-dose-only effect, or another doubt; inactive means no such curve, though single readings can be large; an effect the other way counts as inactive or inconclusive. Potency means the concentration at half of the fitted maximal effect.

SMILES	MCF10A rerep	KB-3-1 cytotox	KB-V1 cytotox	SW480 rerep	HT1080NT lethal	HT1080 IDH1KD tx
C[C@H](CO)N1C[C@H](C)[C@@H](CN(C)C)Oc2c(NS(=O)(=O)c3cn(C)cn3)cccc2C1=O	-9%	i	i	0.92µM*	-1%	3%
COc1ccc(-c2oc3ncnc(NCCCN4CCOCC4)c3c2-c2ccc(OC)cc2)cc1	?	i	18µM*	?	?	?
COCCNC(=O)c1ccc(N2CCCCC2)c(NS(=O)(=O)c2ccc(C)cc2)c1	-5%	i	?	0%	3%	-3%
O=C(CCCN1C(=O)/C(=C/c2ccccc2)SC1=S)NCCCn1ccnc1	?	?	i	-4%	-5%	-7%
CCC1CCCCN1C(=O)Cn1c(=O)n(-c2ccccc2C(F)(F)F)c(=O)c2c(C)c(C(=O)N(C)C)sc21 (configuration not stated)	·	i	i	·	·	·
CC(=O)OC(C=C(C)C)C/C(C)=C/COc1c2ccoc2cc2oc(=O)ccc12 (configuration not stated)	-12%	i	i	-38%[9.22 µM]	0%	-2%
O=C(c1ccccc1)N1CCCc2ccccc21	-3%	i	i	-1%	1%	2%
Cc1cc(CN(C)C(=O)C2CCC(=O)N(CCc3cccc(F)c3)C2)on1 (configuration not stated)	8%	i	i	-14%	6%	4%
CC(=O)NNC(=O)c1[nH]c2ccc(Cl)cc2c1-c1ccccc1	8%	i	?	9%	-28%	?
OC(CNCc1ccco1)COc1ccccc1 (configuration not stated)	8%	i	0.0018µM*	17%	-6%	-23%
COc1cc2ccccc2cc1C(=O)N(CCN(C)C)c1nc2ccc(C)cc2s1	?	i	?	?	23µM*	16µM*
COc1ccccc1NC(=O)C1=C(C)N(c2ccccc2)C(=S)NC1c1cccc(C(F)(F)F)c1 (configuration not stated)	16%	?	8.2µM*	25%	?	?
COc1ccc(N=C2SCC(c3ccccc3)=NN2C)cc1	-1%	i	i	-6%	-8%	-6%
O=C(N/N=C/c1ccc2c(c1)OCO2)c1cc(-c2ccccc2)nc2ccccc12	?	?	i	10%	-25%	-25%
O=C(NCCCN1CCN(c2ccc(F)cc2)CC1)c1cc2c(s1)-c1ccccc1OC2	·	i	?	·	·	·
COc1cccc(/C=N/N2CCN(c3ccccc3OC)CC2)c1	-2%	i	12µM*	-17%	15%	-9%
O=C1OCC(CO)(CO)N=C1NNc1ccccc1Cl	2%	i	i	27%	10µM*	-10%
CCn1c(/C=C/c2c(C)[nH]c3ccccc23)nc2ccccc2c1=O	?	i	i	?	-2%	-1%
CCCC(=O)NC(c1ccc(OC)cc1)c1ccc2cccnc2c1O (configuration not stated)	?	?	7.3µM*	-6%	-28%	?
CC1CCCN1c1ccnc2cc(Cl)ccc12 (configuration not stated)	?	i	i	-10%	-12%	-14%
CCCCc1ccc(C(=O)Nc2ccc3nc(N(CC)CC)cc(C)c3c2)cc1	·	i	i	·	·	·
CNC(=O)CC1C(=O)N(c2ccc(OC)cc2)C(=S)N1NC(=O)c1cccc(F)c1 (configuration not stated)	?	i	i	2.3µM*	22%	?
Cc1ccc(C(=O)c2cnc3ccccc3c2-c2ccccc2)cc1	?	i	16µM*	18%	-11%	-18%
O=C(O)CN(CCOCCOCCN(CC(=O)O)CC(=O)O)CC(=O)O	-4%	·	·	-2%	·	·
Cc1onc(-c2ccccc2)c1C(=O)NC(=S)NNC(=O)c1ccccc1O	26%	?	?	-5%	8.2µM*	5.2µM*
SMILES	MCF10A rerep	KB-3-1 cytotox	KB-V1 cytotox	SW480 rerep	HT1080NT lethal	HT1080 IDH1KD tx
COc1ccc(-c2nnc(NC(=O)c3ccc([N+](=O)[O-])o3)o2)c(OC)c1	8.2µM*	i	?	16µM*	-1%	-2%
Cn1c(=N)n(CC(O)c2ccco2)c2ccccc21 (configuration not stated)	-4%	i	i	2%[9.22 µM]	7%	14%
O=C(O)c1ccc2oc(=O)c(S(=O)(=O)c3ccc(F)cc3)cc2c1	6%	i	i	9%	-9%	-11%
O=c1oc2ccccc2cc1-c1csc(Nc2nc3ccc(F)cc3s2)n1	2%	·	·	-1%	·	·
CCOC(=O)c1c(C)c(-c2ccccc2)n(CC(=O)NCc2ccccc2)c1C	·	i	i	·	·	·
Cc1ccc(NC(=S)N2CCN(S(=O)(=O)c3ccccc3)CC2)cc1C	7%	i	i	-7%	-13%	-4%
O=C(CN1CCN(S(=O)(=O)N2CCCCC2)CC1)Nc1ccc(Cl)c(Cl)c1	?	?	13µM*	-6%	-21%	?
COc1ccc(OC)c(CCNC(=O)CS(=O)(=O)Cc2nc(-c3ccccc3C)oc2C)c1	6%	?	6.5µM*	-3%	3%	1%
Cc1ccc(S(=O)(=O)N(C)C)cc1NC(=O)COC(=O)Cc1cccs1	-1%	i	i	-6%	16%	7%
C[C@H]1CN(c2ccc(Br)cc2)C(=O)[C@@H]1CC(=O)Nc1ccccc1	·	i	i	·	8%	2%
COc1cccc(CNn2cnnc2)c1OCc1ccc(F)cc1	-1%	i	i	-5%	9%	15%
Cc1nnc(SCc2nc3ccccc3s2)n1-c1ccccc1	9%	i	i	12%	-30%	0%
COc1ccc(C(=O)COc2nc(C)cc(C)c2C#N)cc1	20%	?	13µM*	20%	-9%	11%
CC(=O)N1CCCc2ccc(NS(=O)(=O)c3ccccc3)cc21	20%	i	?	6.5µM*	0%	-8%
CC(=O)c1ccc(NC(=O)CN2C(=O)/C(=C/C=C/c3ccccc3)SC2=S)cc1	10µM*	i	i	-8%	-24%	-22%
Cc1ccc(-n2nc3ccc(NC(=O)c4cccc([N+](=O)[O-])c4C)cc3n2)cc1	13µM*	i	?	?	?	?

Screening results (PubChem)
